Assay outcomes from PubChem BioAssay.
IL1B secr inh = blocks inflammasome-driven IL-1 beta release. 4.7% of 360,000 active. THP-1 LPS/ATP IL-1B secretion, AlphaLISA, 16 h; active compounds read low. activity change, % at 57.5 µM. AID 743279; in the data active means activity change below about -50%; inconclusive means mostly about -30% to -49%
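Secreted IL-1B measured by AlphaLISA bead assay after 16 h compound exposure of THP-1 cells; compounds (final up to 57.5 uM) added 1 h before LPS (250 ng/mL) and ATP (1.25 mM) stimulation; lower signal means less secretion.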
HT1080-NT tox = kills 2HG-producing HT-1080-NT fibrosarcoma cells; HT-1080-NT fibrosarcoma viability, CellTiter-Glo ATP luminescence, 48 h; Potency, µM (series often up to 46.1 µM), hits mostly cytotoxic; 1.6% of 360,000 active;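 further: NT is the 2HG producing partner of a matched IDH1 knockdown line; nearly all actives have a fitted effect of over 55% in size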
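Compounds were tested in concentration-response format on HT-1080-NT cells for 48 hours at 37 degrees C. Cell viability came from CellTiter-Glo luminescence; curves were classified by r2, response magnitude and activity.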
HT1080 IDH1KD tx = kills HT-1080 cells with IDH1 knockdown; AID 686971; HT-1080 IDH1 knockdown viability, ATP luminescence, 48 h; Potency, µM (doses to about 46.1 µM), usual class: cytotoxic; 2% of 360,000 active
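% activity derives from luminescence (CellTiter-Glo), normalised to DMSO and no-cell wells. HT-1080-IDH1KD cells, 750/well, had 48 h compound exposure at 37 °C.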
DT40 TDP1 CPT = DT40-hTDP1 cell growth loss with CPT. chicken DT40 Tdp1-/-;hTDP1 cells + 20 nM CPT, ATP luminescence, 48 h. Potency, µM (titrated, usually from 46.2 µM), actives largely listed as inhibitors. 12% of 420,000 active. AID 686979; further: nearly all actives have a fitted effect of over 55% in size
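Chicken DT40 Tdp1-/- cells complemented with human TDP1, 400 cells/well, exposed to compounds plus 20 nM camptothecin for at least 48 h at 37 C; viability read as ATP content by CellTiter-Glo luminescence.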
TDP1 cell noCPT = qHTS for Inhibitors of human tyrosyl-DNA phosphodiesterase 1 (TDP1): qHTS in cells in absence of CPT; DT40 Tdp1-/- hTDP1 cells, no CPT, ATP luminescence, 48 h; Potency, µM (top dose mostly 46.2 µM), hits mostly inhibitors; 15% of 420,000 active; AID 686978, 2013; further: nearly all actives have a fitted effect of over 55% in size
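Compound effects on proliferation are scored in DT40 Tdp1-/-;hTDP1 cells in the absence of CPT. ATP levels (CellTiter-Glo luminescence) are recorded after a ≥48 hr, 37 °C incubation.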
Of the large screens only hits and unclear results are named; the others gave an inactive call. A selection: hits, their analogues and other compounds. The true share with any hit is near 19%. Unless noted, the call rests on the fitted dose curve; in most records, active means well fitted curve in the direction sought with a large enough effect; inconclusive means small, poorly fitted or top-dose-only effect, or another doubt; inactive means no such curve, though single readings can be large; an effect the other way counts as inactive or inconclusive.

COC(=O)N1C2CCCCC2=NN(c2ccccc2)N1C(=O)OC (stereo not drawn)	HT1080-NT tox inconclusive, HT1080 IDH1KD tx inconclusive
COc1ccc(/C=N/Nc2nc(C(=O)O)cs2)cc1	none
CC(=O)c1cccc(NC(=O)c2ccc3c(Cl)c4c(nc3c2)CCCC4)c1	DT40 TDP1 CPT inconclusive, TDP1 cell noCPT 23.1µM
CCOC(=O)C1(C)/C(=N/Nc2ccccc2OC)C(=O)C(=O)N1c1ccccc1 (stereo not drawn)	DT40 TDP1 CPT 23µM, TDP1 cell noCPT 13µM
NS(=O)(=O)c1ccc(NC(=O)COC(=O)c2cc([N+](=O)[O-])ccc2Cl)cc1	IL1B secr inh -89.9
COc1cc(OC)nc(Nc2nc(C(N)Cc3ccc(F)cc3)cs2)n1 (stereo not drawn)	HT1080-NT tox inconclusive, HT1080 IDH1KD tx inconclusive, DT40 TDP1 CPT 21µM, TDP1 cell noCPT 23µM (no result: IL1B secr inh)
Cc1ccc(Cl)cc1N1CCN(C(=O)C2CCN(S(C)(=O)=O)CC2)CC1	DT40 TDP1 CPT inconclusive, TDP1 cell noCPT 5.8µM
CC(=O)Nc1cc(-c2cccc(C(=O)NCCN(C)C)c2)cn2c(-c3ccc(C(C)=O)cc3)cnc12	HT1080-NT tox 18.4µM, HT1080 IDH1KD tx inconclusive, DT40 TDP1 CPT inconclusive, TDP1 cell noCPT 20.6µM
CCOc1cc(CNCC(C)C)c(Cl)cc1OCC(=O)Nc1ccccc1	DT40 TDP1 CPT inconclusive, TDP1 cell noCPT inconclusive
COc1ccc(CNc2nc(SCc3cc(=O)n4cc(Cl)ccc4n3)nc3ccccc23)cc1	DT40 TDP1 CPT 13µM, TDP1 cell noCPT 21µM
COc1ccc(CN2C(=O)CSCC2=O)cc1OC	none
COc1ccc(-c2nc(NC(C)=O)sc2-c2ccc(OC)cc2)cc1	none
O=C1S/C(=C/c2ccc(N3CCOCC3)o2)C(=O)N1Cc1c(F)cccc1Cl	DT40 TDP1 CPT inconclusive
c1cc(N2CCCCC2)nc(N2CCCCC2)n1	TDP1 cell noCPT inconclusive
CCN(CC)c1nc(-c2ccccc2)nc2ccccc12	IL1B secr inh inconclusive, DT40 TDP1 CPT 15µM, TDP1 cell noCPT inconclusive
C#CCn1cc(C=C2C(=O)c3ccccc3C2=O)c2ccccc21	DT40 TDP1 CPT 23µM, TDP1 cell noCPT 21µM
CC(C)N(CCc1ccncc1)C(=S)Nc1cccc(Cl)c1	none
CCOC(=O)c1cc(CC)sc1NC(=O)CSc1nc2ccccc2c(=O)n1Cc1ccco1	DT40 TDP1 CPT inconclusive, TDP1 cell noCPT inconclusive
CC(=O)Nc1ccc(S(=O)(=O)N2CCN(Cc3cccc([N+](=O)[O-])c3)CC2)cc1	DT40 TDP1 CPT inconclusive, TDP1 cell noCPT 23µM
Cc1ccc(C2=Nc3ccccc3N(CC(=O)NCc3ccccc3Cl)C(=O)C2)cc1C	DT40 TDP1 CPT inconclusive, TDP1 cell noCPT 21µM (no result: IL1B secr inh, HT1080-NT tox, HT1080 IDH1KD tx)
COc1ccc2c(c1)OCC(Cc1ccc(OC)c(O)c1)C2=O (stereo not drawn)	DT40 TDP1 CPT 0.731µM, TDP1 cell noCPT 0.581µM (no result: IL1B secr inh, HT1080-NT tox, HT1080 IDH1KD tx)
Cc1cnc(C(=O)Nc2ccc(N3CCN(C(=O)OC(C)(C)C)CC3)cc2)cn1	HT1080-NT tox inconclusive, HT1080 IDH1KD tx inconclusive, DT40 TDP1 CPT 4.61µM, TDP1 cell noCPT 2.31µM
CN1CCN(c2ncnc3sc(-c4ccccc4)cc23)CC1	IL1B secr inh -60, DT40 TDP1 CPT inconclusive, TDP1 cell noCPT inconclusive
FC(F)Oc1ccccc1/C=N/n1cnc2ccccc21	DT40 TDP1 CPT inconclusive, TDP1 cell noCPT 18µM
C=CC[C@H](CC(=O)N(CCO)Cc1ccccc1)C(=O)NCCOC(=O)[C@H](CC=C)CC(=O)OC(C)(C)C	DT40 TDP1 CPT 16.4µM, TDP1 cell noCPT 20.6µM
CCOC(=O)c1[nH]c2c(c1-c1ccccc1)C(=O)CC(c1ccc(OC)c(OC)c1)C2 (stereo not drawn)	DT40 TDP1 CPT inconclusive, TDP1 cell noCPT inconclusive
CC(=O)C1=C(O)CCCC1=NCc1nc2ccccc2[nH]1	TDP1 cell noCPT inconclusive
COc1ccc(-c2nnc(SCC(=O)c3[nH]c(C)c(C(C)=O)c3C)o2)cc1	DT40 TDP1 CPT 13µM, TDP1 cell noCPT 18.4µM
Cc1ccc2c(=O)cc(C(=O)NCc3ccccc3)oc2c1C	TDP1 cell noCPT inconclusive
C[C@H](CO)N1C[C@H](C)[C@H](CN(C)S(C)(=O)=O)Oc2c(cccc2N(C)C)C1=O	none
CN(C)c1ccc(/C=C2\Cc3ccccc3C2=O)cc1	DT40 TDP1 CPT inconclusive, TDP1 cell noCPT 3.55µM (no result: IL1B secr inh, HT1080-NT tox, HT1080 IDH1KD tx)
O=C(NCCCN1CCCC1=O)c1ccc2c(=O)n(Cc3ccco3)c(=S)[nH]c2c1	DT40 TDP1 CPT 16µM, TDP1 cell noCPT inconclusive
CC(CN(C)Cc1nc(Cc2cccc(C(F)(F)F)c2)no1)CN1CCCC1 (stereo not drawn)	DT40 TDP1 CPT 21µM, TDP1 cell noCPT 23µM
COc1ccc(CCNC(=O)Nc2ccc(F)cc2F)cc1OC	none
COc1ccccc1N1CCN(C(=O)c2oc3ccc(Br)cc3c2C)CC1	HT1080-NT tox inconclusive, HT1080 IDH1KD tx inconclusive, DT40 TDP1 CPT 2.9µM, TDP1 cell noCPT 7.3µM
COC(=O)C1=NNC(C(=O)OC)C1c1ccccc1 (stereo not drawn)	none
CC(CCCC(C)(C)O)NC(=O)c1cc(COc2ccc3ncccc3c2)on1 (stereo not drawn)	DT40 TDP1 CPT 8.2µM, TDP1 cell noCPT 4.6µM
CC(C)(C)C(=O)Cn1nc(Cl)nc1Cl	none
COc1ccc(NC(=O)CC(c2ccccc2)c2ccco2)cc1 (stereo not drawn)	HT1080-NT tox inconclusive, DT40 TDP1 CPT inconclusive, TDP1 cell noCPT 16.4µM
COc1ccccc1CNC(=O)Cc1c(C)c2cc3c(C)coc3c(C)c2oc1=O	DT40 TDP1 CPT 16.4µM, TDP1 cell noCPT 11.6µM (no result: IL1B secr inh, HT1080-NT tox, HT1080 IDH1KD tx)
CC(C)C[C@H]1CNC(=O)C(=O)N1C[C@@H]1CCCN1C[C@H](Cc1ccccc1)N1C[C@H](Cc2ccccc2)N(CC2CCCCC2)C(=O)C1=O	DT40 TDP1 CPT inconclusive
CC(=O)c1c(C)[nH]c(C(=O)OCC(=O)NCCc2ccc(F)cc2)c1C	DT40 TDP1 CPT inconclusive, TDP1 cell noCPT 23.1µM
O=C(CN1CCSCC1)N/N=C/c1ccc(F)c(F)c1	DT40 TDP1 CPT inconclusive
COc1ccc(NC(=O)Cn2cc(S(=O)(=O)Cc3ccccc3)c3ccccc32)c(OC)c1	none
C[C@H]1CN=C(N(C)C)N1CCc1cccc(F)c1	none
CC1=C(C(=O)OC2CCCCCC2)C(c2c(F)cccc2Cl)CC(=O)N1 (stereo not drawn)	DT40 TDP1 CPT inconclusive, TDP1 cell noCPT 16.4µM (no result: IL1B secr inh, HT1080-NT tox, HT1080 IDH1KD tx)
